The list is not random: actives were taken first. Their share in the collection is about 4.6%.
Wee1 degr inh = Wee1 degradation inhibitors, primary screen, cell-based, HeLa, Wee1K328M-luciferase, luminescence | Wee1-like protein kinase (Homo sapiens), P30291 | HeLa Luc-Wee1K328M stability; 100% = proteasome inhibitor MG132 effect | reporter increase, % at 5 µM | 220,000 compounds, 1.2% hits;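 active means activation above the mean of all tested compounds plus 3 SD, set per screening run, cut at about 8.8% in these data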;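 further: cells exposed to compound for 20 h before luminescence read; 0% = DMSO alone and 100% = MG132 at 30 µM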
hgDAF-12 ag = H. glycines DAF-12 receptor agonists, primary screen, cell-based, luminescence, HEK293, GAL4 fusion, UAS-luciferase; Nuclear hormone receptor DAF-12 (Heterodera glycines), GAL4 fusion; HEK293 GAL4-hgDAF12 UAS-luciferase reporter, agonist luminescence; normalized to butyrate control; activation, % at 6.8 µM; 370,000 compounds, 1.8% hits; AID 687014, 2013;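 active means activation above a cutoff set at the mean of all screened compounds plus 3 SD, cut at about 10% in these data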;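 further: 0% = DMSO wells and 100% = sodium butyrate wells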
hcDAF12 agonist = H. contortus DAF-12 nuclear receptor activators, primary screen, cell-based, luminescence, HEK293, lit1-tk-luc reporter; AID 652067, 2013; activation, % at 6.8 µM; 370,000 compounds, 1.4% hits; HEK293 hcDAF-12 lit1-tk-luc reporter; 0% DMSO, 100% Δ7-dafachronic acid;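 active means activation above the mean of all tested compounds plus 3 SD, cut at about 5.5% in these data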;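 further: 100% = response to 3 µM Δ7-dafachronic acid high control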
ssDAF-12 act = S. stercoralis DAF-12 nuclear receptor activators, primary screen, cell-based, luminescence, HEK293, GRIP1 co-expression, lit1-tk-luc | activation, % at 6.8 µM | HEK293 ssDAF-12/GRIP1 lit1-tk-luc reporter; % of 3 µM dafachronic acid response | 370,000 compounds, 1% hits | Nuclear hormone receptor DAF-12 (Strongyloides stercoralis);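 active means activation above the mean over all tested compounds plus 3 SD, cut at about 0.9% in these data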;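 further: 0% = DMSO-only wells and 100% = 3 µM delta7-dafachronic acid wells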
DAX1 inh-1 = DAX1 (NR0B1) inhibitors on StAR promoter, primary screen, cell-based, luminescence, SF-1 (NR5A1), full-length DAX-1. 370,000 compounds, 1.1% hits. HEK293T StAR-luciferase reporter, SF-1/DAX-1 repression relief. inhibition, % at 6.8 µM;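 active means inhibition above the mean over all tested compounds plus 3 SD, cut at about 3.6% in these data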;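 further: 0% = DAX-1 cells with DMSO and 100% = cells lacking DAX-1 with DMSO; higher inhibition means more luminescence from relief of DAX-1 repression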
DAX1 inh-2 = DAX1 (NR0B1) inhibitors, primary screen, cell-based, HEK293, Gal4-DAX1, luciferase luminescence | inhibition, % at 6.75 µM | Nuclear receptor subfamily 0 group B member 1 (Homo sapiens), P51843 | 340,000 compounds, 0.99% hits | HEK293 Gal4-DAX1 luciferase reporter;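 active means inhibition above the mean over all tested compounds plus 3 SD, cut at about 4.2% in these data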;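 further: 0% = DAX1-transfected cells with DMSO and 100% = empty-vector control cells with DMSO; inhibition shows as a rise in luminescence from relieved DAX1 repression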
Target sequence (P51843 207-470 limits assumed): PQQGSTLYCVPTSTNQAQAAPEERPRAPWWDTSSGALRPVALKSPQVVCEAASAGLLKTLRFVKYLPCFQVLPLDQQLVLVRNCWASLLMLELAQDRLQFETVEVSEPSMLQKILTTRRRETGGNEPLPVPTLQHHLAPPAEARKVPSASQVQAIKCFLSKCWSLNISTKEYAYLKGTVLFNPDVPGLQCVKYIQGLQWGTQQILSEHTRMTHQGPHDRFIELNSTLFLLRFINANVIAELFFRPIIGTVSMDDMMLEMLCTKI
* = called active by the depositor; . = not tested or not shown.

SMILES	Wee1 degr inh	hgDAF-12 ag	hcDAF12 agonist	ssDAF-12 act	DAX1 inh-1	DAX1 inh-2
Cc1ccc(NC(=O)c2ccc(Nc3ccccc3F)nc2)cc1	4.0	5.5	1.7	1.2*	-0.4	0.1
NC(=O)c1ccc(Cn2c(C(=O)c3ccc(Cl)cc3)c3ccccc3[n+]2[O-])cc1	.	0.8	5.7*	-0.5	0.4	0.3
Cc1ccc(Cc2c(-c3ccc(Cl)cc3)nc3cc(C)c(Br)c(C)n23)cc1	.	3.2	2.6	1.2*	4.1*	.
Cc1ccc(/C=N/NC(=S)N2CCOCC2)cc1	2.1	12.2*	3.5	-0.3	2.2	0.6
CCC(=O)Nc1ccc(NC(=O)c2ccco2)c(OC)c1	-0.6	4.5	-0.8	-0.9	0.8	1.9
Cc1ccc(CONC(=O)c2ccc([N+](=O)[O-])cc2)cc1	.	2.1	0.0	-0.9	1.1	0.2
CNc1nc2c(-c3ccc(Cl)cc3)nnn2c2ccccc12	.	2.3	2.6	-0.6	0.2	0.1
CC(=O)c1cccc(NC(=O)c2onc(C)c2Cl)c1	0.0	1.3	-1.8	-1.0	0.7	0.9
Fc1ccc(-c2nc3ccc(Br)cn3c2Cc2ccccc2C(F)(F)F)cc1	.	4.5	0.6	-0.9	0.7	.
COc1cccc(OC)c1C(=O)Nc1ccc2c(c1)Cc1ccccc1-2	-1.6	2.3	6.4*	0.3	0.7	2.9
CCCOC(=O)Nc1cc(OC)ccc1[N+](=O)[O-]	6.9	5.3	2.3	-0.5	0.3	4.7*
O=C(CNC(=O)c1cc(-c2ccccc2)nn1-c1ccccc1)Nc1ccccc1Br	.	1.5	-0.8	-0.9	-0.3	0.5
COCCCN1CC23C=CC(O2)C(C(=O)O)C3C1=O (centres undefined)	6.0	0.6	-2.2	-0.4	-0.5	-3.1
CSc1nnc(SCC2=NNC(=O)SC2)s1	-0.9	1.1	-0.8	0.9*	-0.3	0.4
CCn1cc(CN2CCN(Cc3ccccc3)C(CCO)C2)c2ccccc21 (centres undefined)	.	0.6	4.7	-0.2	0.1	4.2*
COc1ccc(-c2nc(CSCC(=O)NC3CCN(Cc4ccccc4)CC3)c(C)o2)cc1OC	.	-2.0	0.0	-1.9	-2.0	-0.7
Cc1ccc(S(=O)(=O)Nc2ccc(-c3nnc(SCc4ccccc4Cl)o3)cc2)cc1	-3.4	-0.4	-0.9	-0.9	-0.5	0.0
COc1cccc(C(=O)Cn2c(NCCO)nc3ccccc32)c1	-1.0	-0.4	-0.2	-0.9	0.0	-0.6
CCOC(=O)COc1c(Br)cc(/C=C2\SC(=O)N(CC(=O)N3CCCC3)C2=O)cc1OC	1.2	-1.0	0.7	-1.2	-0.6	4.7*
CC(C)n1cc(/C=N/Nc2ccc(Cl)c(C(=O)O)c2)c2ccccc21	.	.	.	.	.	4.5*
O=C(NNC(=O)c1ccncc1)Nc1ccc(N=Nc2ccccc2)cc1	.	10.5*	5.0	0.7	2.0	-0.1
CCOC(=O)C1CCCN(C(=O)c2ccc3nc(-c4ccccc4)c(-c4ccccc4)nc3c2)C1 (centres undefined)	.	-3.4	-3.3	-1.2	-0.8	0.2
COc1ccc2c(=O)c3c(=O)n(CCc4ccccc4)c(C(C)C)nc3oc2c1	-1.6	0.5	0.5	-1.5	-0.2	4.7*
C/C(=N\Nc1nccnc1Cl)c1c(F)c(F)c(F)c(F)c1F	1.4	-0.1	0.6	-2.0	0.7	-1.3
Cc1noc(C)c1NC(=O)N(C)C[C@H]1OCCCC[C@@H](C)Oc2ccc(NC(=O)Nc3ccc(F)cc3)cc2C(=O)N([C@@H](C)CO)C[C@H]1C	.	-0.6	-0.8	-1.8	0.5	5.1*
SMILES	Wee1 degr inh	hgDAF-12 ag	hcDAF12 agonist	ssDAF-12 act	DAX1 inh-1	DAX1 inh-2
CS(=O)(=O)c1ccc2nc(NC(=O)c3cccc([N+](=O)[O-])c3)sc2c1	.	10.7*	3.3	0.1	-0.1	0.9
Clc1ccc(OCc2nnc(-c3ccccc3Br)o2)c(Cl)c1	5.0	4.4	0.7	-1.9	0.8	0.4
CC(=O)C1=C(O)C(=O)N(CCc2c[nH]c3ccccc23)C1c1ccc(O)cc1 (centres undefined)	4.0	2.0	2.5	0.2	0.3	4.4*
CC(=O)c1ccc(OCc2cc(C(=O)NC3CCCCC3)no2)cc1	.	6.9	0.9	-0.4	3.6*	0.8
c1ccc(-c2c3ccccc3nc3[nH]c4ccccc4c23)cc1	-2.2	.	.	.	.	0.5
COc1cc(NS(=O)(=O)c2ccc(NC(=S)NC(=O)COc3ccccc3OC)cc2)nc(OC)n1	-0.2	-1.7	-1.6	-1.6	-1.3	4.7*
O=C(Nc1ccc(F)cc1)OCCN1C(=O)CCC12CCC(c1ccc(Cl)cc1)CC2 (centres undefined)	.	3.2	-0.5	-1.2	0.4	.
CCOC(=O)c1ccccc1NC(=O)Cc1ccc(S(=O)(=O)N2CCCC2)s1	.	-2.4	-0.3	-0.9	-1.3	-1.6
CC(=O)N1N=C(c2ccc(C)cc2)CC1c1ccc2c(c1)OCO2 (centres undefined)	-2.4	9.4	6.1*	-0.4	1.4	3.0
Cc1ccc(S(=O)(=O)NCCn2c(C)cc3ccccc32)cc1	0.2	.	.	.	.	.
C/C=C/c1ccc(OCC(=O)OCc2csc(CC(=O)Nc3ccccc3C)n2)c(OC)c1	.	-0.4	0.8	-0.9	0.7	5.9*
CCN(CC)CC(=O)Nc1ccc(-c2nc3cc(NC(=O)CN(CC)CC)ccc3o2)cc1	7.4	6.1	0.6	1.0*	-1.3	0.7
O=C(COC(=O)Cc1ccccc1F)Nc1ccc(SC(F)F)cc1	3.7	3.5	0.1	-1.1	-0.1	-0.2
O=C1CSC(=S)N1N=C1CCCCCC1	13.4*	2.5	-0.6	-0.8	0.4	-0.1
C[C@H](CO)N1C[C@H](C)[C@H](CN(C)C(=O)c2ccccc2F)Oc2ncc(Br)cc2C1=O	.	0.0	1.0	-0.7	-0.7	1.0
Cn1c(=NC(=O)C(C)(C)C)sc2cccc(F)c21	-1.8	0.9	-1.2	-1.9	0.7	4.3*
Cn1ncc(Cl)c1C(=O)Nc1ccc2c(c1)OCO2	.	3.6	6.3*	0.0	0.8	1.3
CC1CCCCN1S(=O)(=O)c1ccc2c(c1)CCN2C(=O)C1CCC1 (centres undefined)	8.8*	-2.2	-1.4	-1.2	-0.9	0.8
CC(/C=C/C=C/c1ccccc1)=N\NC(=O)c1cccnc1	-0.4	5.8	-0.3	-1.1	-1.2	4.5*
COc1ccc(NC(=O)c2cc(-c3cccc(OC)c3)on2)cc1	-4.7	-2.1	-0.4	-0.3	-0.1	-0.1
CC(=O)c1ccc(-n2c(-c3cc(-c4ccco4)[nH]n3)n[nH]c2=S)cc1	-2.2	-1.6	-1.3	-0.9	0.2	5.6*
CCCCN(C(=O)NC(=O)Nc1ccccc1C)S(C)(=O)=O	28.9*	0.7	0.1	-1.2	0.1	-1.1

Compound activity as filed in PubChem BioAssay.
